RGS7-Gao: modulates binding of RGS7 to human Galphao | P09471 | Multiplexed bead flow cytometry; actives lie on both sides | binding response (% of control), % at 10 µM | hit rate 0.35% among 220,000 | AID 1439; in the data active = binding response below about 49% or above about 150%; inconclusive = no clear call, values can overlap the other calls; inactive = in between;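 also: fluorescent Galphao held in activated GDP-AlF4 state binding bead-coupled RGS7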
Target sequence (P09471 whole entry, looked up): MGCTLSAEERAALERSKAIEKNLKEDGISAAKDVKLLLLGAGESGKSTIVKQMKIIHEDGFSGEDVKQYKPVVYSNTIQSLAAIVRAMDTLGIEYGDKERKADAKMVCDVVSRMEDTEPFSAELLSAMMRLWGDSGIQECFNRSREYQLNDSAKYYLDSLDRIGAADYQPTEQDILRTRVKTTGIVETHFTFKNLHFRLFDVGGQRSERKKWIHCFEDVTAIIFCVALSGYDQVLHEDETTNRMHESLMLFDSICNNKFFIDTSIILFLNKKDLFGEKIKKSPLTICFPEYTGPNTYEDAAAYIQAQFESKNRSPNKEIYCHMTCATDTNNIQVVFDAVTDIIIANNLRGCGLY
GSH bead fluor: GSH bead compound fluorescence profile; AID 1776; hit rate 0.25% among 190,000; GSH beads flow cytometry, compound fluorescence 488/530 nm; hits give high values; fluorescence (KMESF) at 10 µM; in the data active = fluorescence above about 89;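 also: glutathione beads carrying GST-tagged Bcl family fusion proteins plus one bare bead set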
RGS8-Gao reg: regulators of human RGS8-Galphao interaction. P09471. multiplexed bead flow cytometry, RGS8-Galphao binding; actives lie on both sides. response (percent of control binding), % at 10 µM. hit rate 0.34% among 220,000; in the data active = response below about 60% or above about 140%; inactive = in between;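 also: Galphao activated as the GDP aluminium fluoride complex binding bead-coupled RGS8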
Avidin bead fluor: avidin bead compound fluorescence profile; hit rate 0.38% among 220,000; fluorescence (KMESF) at 10 µM; Avidin beads, compound fluorescence 488/530 nm, flow cytometry; hits give high values; in the data active = fluorescence above about 47
RGS16-Gao HTS: modulates binding between human RGS16 and Galphao; O15492+P09471; bead-based flow cytometry RGS16-Galphao binding, fluorescence; actives lie on both sides; binding response (% of control), % at 10 µM; hit rate 0.38% among 220,000; AID 1441; call rule not given here;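 also: Galphao activated by GDP with aluminum fluoride before binding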
RGS4-Gao reg: human RGS4-Galphao interaction regulation; AID 1415; hit rate 0.33% among 220,000; Multiplexed bead flow cytometry, RGS4-Galphao binding; actives lie on both sides; binding response (% of control), % at 10 µM; in the data active = binding response below about 49% or above about 150%; inactive = in between;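 also: fluorescent Galphao activated with aluminum fluoride binding bead-coupled RGS4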
Large screens that a line does not name were inactive; [ ] = dose if it differs, or a comment. Most compounds without a hit are left out; they make up all but 1.2% or so of the library.

COC(=O)c1sc(NC(=O)C2CCCO2)c(C(=O)OC)c1C (stereo unspecified)	none
Cc1ccc(CS/C(Nc2ccccc2C)=C(\C#N)C(=O)NCc2ccco2)c(C)c1	none
Cc1ccc(NC(CNS(=O)(=O)c2ccc(Cl)cc2)c2ccccc2)cc1 (stereo unspecified)	RGS7-Gao 254.6[activator], Avidin bead fluor 121, RGS4-Gao reg 215.3[activator]
CCC(CC)NC(=O)c1ccc2nc[nH]c2c1	GSH bead fluor 262
CO/N=C/C(=N\Nc1ccc(C)cc1)C(=O)c1ccc(OC)cc1	none
Cc1nc2ccc(NC(=O)Cc3ccccc3F)cc2s1	RGS7-Gao inconclusive, Avidin bead fluor 53
COc1ccc(NC(=O)N2CCC(c3nc4ccccc4[nH]3)CC2)cc1	none
CCOC(=O)c1cc(-c2ccc(C#N)cc2)nc2c1c(C)nn2CCC#N	none
O=C(Nc1ccc(Cl)cc1)C1=Cc2cc(Cl)ccc2OC1	Avidin bead fluor 48
CCCN(Cc1cc2cc(OC)ccc2[nH]c1=O)C(=O)c1ccco1	RGS7-Gao inconclusive, Avidin bead fluor 49 (no result: GSH bead fluor)
Cc1onc(-c2ccccc2Cl)c1C(=O)N1CCCc2ccccc21	none
COc1ccc(/C(N)=N/OC(=O)c2ccc3c(c2)OCO3)cc1	Avidin bead fluor 48
CCCc1noc2c1C(c1cc(Br)ccc1F)C(C#N)=C(N)N2 (stereo unspecified)	RGS7-Gao inconclusive
O=S(=O)(Nc1cccc(-c2nnco2)c1)c1ccc(F)cc1F	RGS7-Gao inconclusive (no result: GSH bead fluor)
C=CCn1c(=O)c2c(nc3n2CCS3)n(C)c1=O	none
CCCC(=O)OCC(=O)Nc1cc(C(C)(C)C)nn1-c1ccccc1	GSH bead fluor 91
COc1ccc2nc(Nc3nc(CSc4nnnn4-c4ccccc4)cc(=O)[nH]3)nc(C)c2c1	Avidin bead fluor 95
COc1ccc(Cn2c(=O)[nH]c3cc(C(=O)NCCCOC(C)C)ccc3c2=O)cc1	none
S=c1[nH]nc(-c2ccccc2Cl)n1CC1CCCO1 (stereo unspecified)	Avidin bead fluor 52
Cc1[nH]nc(Nc2ccc(C(C)C)cc2)c1[N+](=O)[O-]	RGS7-Gao inconclusive (no result: GSH bead fluor)
CC(C)(C)NC(=O)CSc1nc(N)c(-c2ccccc2)c(=O)[nH]1	none
CCNc1nc(NC(C)(C)C)nc(SCC(N)=O)n1	none
CC(C)=CCN1CCN(Cc2cccn2-c2ccccn2)CC1CCO (stereo unspecified)	RGS7-Gao inconclusive
COC(=O)c1ccc(Oc2ccc3nncn3n2)cc1	none
CC(=O)Nc1ccc2c(c1)CN(c1cc(C)ccc1C)CO2	none
Cc1ccc(-n2c3nc(=O)[nH]c(=O)c-3cc3cc([N+](=O)[O-])ccc32)cc1	Avidin bead fluor 55
COc1cc(-c2csc(N3CCOCC3)n2)cc(OC)c1OC	GSH bead fluor 263
Cc1c(C(=O)OC(C)C)sc(NC(=O)C2CCCO2)c1C(=O)OC(C)C (stereo unspecified)	GSH bead fluor 93
CC(=O)c1ccc(NS(=O)(=O)c2ccccc2)cc1	Avidin bead fluor 49
c1ccc(Cn2cc(CNc3ccccc3)nn2)cc1	RGS7-Gao inconclusive (no result: GSH bead fluor)
CC1S/C(=N/N=C/c2ccco2)N(Cc2ccc(F)cc2)C1=O (stereo unspecified)	RGS7-Gao inconclusive (no result: GSH bead fluor)
Cc1ccc(S(=O)(=O)Nc2nonc2C)cc1	RGS7-Gao 31.3, RGS8-Gao reg 34.3, RGS4-Gao reg 38.4
Cc1cccc(OCCC(=O)OCC(=O)N2CCc3ccccc32)c1	Avidin bead fluor 54
COc1cc(-c2nc3oc4ccccc4c(=O)c3c(=O)n2Cc2ccco2)cc(OC)c1OC	Avidin bead fluor 49
COc1ccc(CN2CCN(c3cccc(C)c3C)CC2)cc1OC	none
C=CCn1c2ccccc2c2nnc(SCC(=O)NC(C(=O)OC)C(C)C)nc21 (stereo unspecified)	Avidin bead fluor 119
Nc1ncc(-n2cncn2)c(-c2ccc(Cl)cc2)n1	none
O=C(NNS(=O)(=O)c1ccccc1Cl)c1nn(-c2ccc(F)cc2)ccc1=O	RGS7-Gao inconclusive (no result: GSH bead fluor)
CCC(C)NS(=O)(=O)c1ccc(OCC(=O)NCc2cccnc2)cc1 (stereo unspecified)	GSH bead fluor 257
